RGS12 GoLoco inh: qHTS Assay for Inhibitors of RGS12 GoLoco Motif Activity (Red Fluorophore). Guanine nucleotide-binding protein G(i) subunit alpha-1 (Homo sapiens), P63096. Gai1:RGS12 GoLoco peptide FP, rhodamine, 10 min. Potency, µM (titrated, usually from 61.6 µM), without a hit: at the highest dose activity, negative = inhibition, most hits filed as inhibitors. 230,000 tested, 0.44% active. AID 880, 2007; active = well fitted inhibition curve with a large enough effect, not every such curve was filed as active; inactive = no such curve, though single readings can be large or run the other way; note: potency is the fitted concentration of half-maximal effect; % is set by controls: 0 for no effect and ±100 for the full control effect; nearly all actives have a fitted effect of over 30% in size
HTT ATP protect: qHTS Multiplex Assay to Identify Dual Action Probes in a Cell Model of Huntington: Cytoprotection (ATP) | PC12 HTT-Q103 induced, cytoprotection, ATP luminescence, 40 h | AID 1471, 2008 | 230,000 tested, 0.14% active | Potency, µM (highest dose often 56.4 µM), for inactives: cytoprotection (ATP increase), hits mostly activators; note: potency is the fitted concentration of half-maximal effect; % of control where 0% means no effect; nearly all actives have a fitted effect of over 45% in size
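Compounds were screened for protection of PC12 cells against cell death after tebufenozide induction (100 nM final) of mutant Huntingtin exon 1 (Q103) fused to GFP.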
VDR inhibitor: Inhibitors of the vitamin D receptor (VDR): qHTS. 400,000 tested, 0.93% active. Potency, µM, for inactives: max response, negative = inhibition, usual class: inhibitors. VDR-SRC2-3 peptide fluorescence polarization, 2 h. Vitamin D3 receptor (Homo sapiens), P11473; note: potency is the fitted concentration of half-maximal effect; % is set by controls: 0 for no effect and ±100 for the full control effect
Target sequence (P11473 whole entry, looked up): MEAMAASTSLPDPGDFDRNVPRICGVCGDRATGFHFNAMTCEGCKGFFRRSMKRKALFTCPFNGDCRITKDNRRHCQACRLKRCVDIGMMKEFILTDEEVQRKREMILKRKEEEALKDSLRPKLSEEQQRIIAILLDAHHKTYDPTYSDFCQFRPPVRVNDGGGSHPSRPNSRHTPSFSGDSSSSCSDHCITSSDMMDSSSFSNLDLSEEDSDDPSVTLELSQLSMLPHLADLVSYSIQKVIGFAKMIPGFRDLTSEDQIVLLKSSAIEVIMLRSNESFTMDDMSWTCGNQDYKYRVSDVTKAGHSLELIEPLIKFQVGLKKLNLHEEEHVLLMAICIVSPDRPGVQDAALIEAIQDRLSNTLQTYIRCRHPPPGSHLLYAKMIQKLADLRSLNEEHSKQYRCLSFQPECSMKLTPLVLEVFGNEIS
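Reagent solutions, kept cold and dark, are dispensed first; compounds are then pinned in at 23 nl, plates briefly spun, and incubated 2 h at ambient temperature. Inhibition of VDR–SRC2-3 peptide binding is read by fluorescence polarization.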
HttQ103 aggreg: qHTS Multiplex Assay to Identify Dual Action Probes in a Cell Model of Huntington: Aggregate Formation (GFP) | PC12 HttQ103-GFP aggregates, Acumen cytometry, 40 h | Potency, µM (highest dose often 46.1 µM), for the others: at the highest dose activity change, negative = inhibition, hits mostly inhibitors | 220,000 tested, 1.1% active; note: potency is the fitted concentration of half-maximal effect; % is set by controls: 0 for no effect and ±100 for the full control effect; nearly all actives have a fitted effect of over 60% in size
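Read-out: GFP aggregate count by laser scanning cytometer (488 nm excitation, 500-530 nm emission, 1–25 µm objects >6 SD above background). Cells: PC12, inducible HTTex1-Q103-GFP, 100 nM tebufenozide; compounds titrated.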
FBPA coupling cs: qHTS Assay for Inhibitors of Fructose-1,6-bisphosphate Aldolase from Giardia Lamblia: Coupling assay counterscreen | coupling enzyme system counterscreen, AmpLite Red fluorescence | 290,000 tested, 0.67% active | activity change, negative = inhibition, % at 58.2 µM, hits read low; in the data active = activity change below about -30%; note: % is set by controls: 0 for no effect and ±100 for the full control effect
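Compounds tested against the coupling enzymes alone at 57.5 uM final; readout was AmpLite Red fluorescence (525/598 nm) after 20 min at RT.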
JMJD2E inh: qHTS Assay for Inhibitors of Human Jumonji Domain Containing 2E (JMJD2E). JMJD2E catalytic domain, FDH-coupled NADH fluorescence (FDH is formaldehyde dehydrogenase). Potency, µM (top dose mostly 57.1 µM), inactives show at the top dose activity change, negative = inhibition, hits mostly inhibitors. 230,000 tested, 1.6% active; active = well fitted inhibition curve with a large enough effect, not every such curve was filed as active; inconclusive = small, poorly fitted or top-dose-only effect, or another doubt; inactive = no such curve, though single readings can be large or run the other way;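 note: potency is the fitted concentration of half-maximal effect; 0% = wells with enzyme and -100% = buffer wells without enzyme; nearly all actives have a fitted effect of over 50% in size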
Target sequence (B2RXH2 1-337 limits assumed): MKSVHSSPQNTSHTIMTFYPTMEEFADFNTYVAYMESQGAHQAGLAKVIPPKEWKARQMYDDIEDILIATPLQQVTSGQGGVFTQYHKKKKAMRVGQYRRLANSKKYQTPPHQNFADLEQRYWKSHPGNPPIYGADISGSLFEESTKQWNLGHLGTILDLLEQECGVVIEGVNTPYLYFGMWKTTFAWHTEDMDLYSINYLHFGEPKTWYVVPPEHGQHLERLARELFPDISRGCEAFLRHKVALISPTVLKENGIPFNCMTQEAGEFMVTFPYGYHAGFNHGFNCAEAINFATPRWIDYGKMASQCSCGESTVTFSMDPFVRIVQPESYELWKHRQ
An asterisk follows results filed as active; [ ] = dose if it differs, or a comment. In the library only some 2.3% were active in any assay of this set; here they are far more common. Unless noted, calls come from the whole dose curve; as a rule, active = well fitted curve in the direction sought with a large enough effect; inconclusive = small, poorly fitted or top-dose-only effect, or another doubt; inactive = no such curve, though single readings can be large; an effect the other way counts as inactive or inconclusive.

Screening CCCCn1c(NC(=O)c2ccccc2Cl)c(C#N)c2nc3ccccc3nc21 returned RGS12 GoLoco inh 5%, HTT ATP protect -62%, VDR inhibitor 45µM*, HttQ103 aggreg 10µM*, FBPA coupling cs -26 and JMJD2E inh inconclusive.
`CCn1c(=O)c(C(=O)Nc2ccsc2C(=O)OC)c(O)c2ccccc21` gave RGS12 GoLoco inh -4%, HTT ATP protect inconclusive, HttQ103 aggreg 7.1µM*, FBPA coupling cs 3 and JMJD2E inh -27%.
For CCC(NC(=O)Nc1nnc(C(F)(F)F)s1)(C(F)(F)F)C(F)(F)F the results were RGS12 GoLoco inh 4%, HTT ATP protect -73%, VDR inhibitor 11%, HttQ103 aggreg 1.6µM*, FBPA coupling cs -10 and JMJD2E inh 10%.
For Cc1[nH]c2ccccc2c1C1(O)C(=O)N(Cc2ccccc2)c2ccc(Br)cc21 (stereo unspecified) the results were VDR inhibitor 6%.
`C=C(C)C(=O)OCC(O)COc1ccc(C(C)(C)c2ccc(OCC(O)COC(=O)C(=C)C)cc2)cc1` (stereo unspecified) gave VDR inhibitor -15%.
For CC(C)NC(=O)CSc1nnc(-c2ccc(F)cc2)c2ccccc12 the results were RGS12 GoLoco inh 8%, HTT ATP protect 13µM*, VDR inhibitor -4%, HttQ103 aggreg 25%, FBPA coupling cs 5 and JMJD2E inh -2%.
For CC1(C)CC(=O)C2=C(C1)N(Cc1ccco1)C(=O)C2(NC(=O)c1ccc(Cl)cc1Cl)C(F)(F)F (stereo unspecified) the results were RGS12 GoLoco inh 1%, HTT ATP protect -7%, VDR inhibitor 4%, HttQ103 aggreg -14%, FBPA coupling cs 8 and JMJD2E inh 1%.
`Cc1ccc(NC(=O)CCS(=O)(=O)c2ccc3nc(C)sc3c2)c(C)c1` gave VDR inhibitor 9%.
`Cc1ccc(NC(=S)/C(=C(\[O-])c2ccc(C)c([N+](=O)[O-])c2)[n+]2ccccc2)cc1C` gave RGS12 GoLoco inh 3%, HTT ATP protect -14%, HttQ103 aggreg -23%, FBPA coupling cs 2 and JMJD2E inh -2%.
Screening CCC(COC(=O)Nc1cccc(C)c1)NC(=O)OCC(C)C (stereo unspecified) returned RGS12 GoLoco inh -6%, HTT ATP protect -35%, VDR inhibitor 5%, HttQ103 aggreg 10µM*, FBPA coupling cs -6 and JMJD2E inh 8%.
`O=C(CCCc1ccccc1)Nc1ccccc1[N+](=O)[O-]` gave VDR inhibitor 20µM* and FBPA coupling cs 3.
For CC1CCN(S(=O)(=O)c2ccc3c(c2)oc(=O)n3CC(=O)NCc2ccc(F)cc2)CC1 the results were VDR inhibitor 16%.
`CCOc1ccc(/C=N/n2c(-c3ccccc3)n[nH]c2=S)cc1` gave VDR inhibitor 0% and FBPA coupling cs 1.
Screening CCOC(=O)c1cc2c(=O)n3ccccc3nc2n(C(C)C)c1=NC(=O)C(C)(C)Oc1ccc(Cl)cc1 returned VDR inhibitor -20%.
Screening Cc1nnc(C)c2c(C)n(C(C)c3ccccc3)c(C)c12 (stereo unspecified) returned RGS12 GoLoco inh 29%, HTT ATP protect -4%, VDR inhibitor 8%, HttQ103 aggreg -27%, FBPA coupling cs -33* and JMJD2E inh inconclusive.
For CCN1C(=O)CC(N2CCN(c3ccc(C(=O)c4ccccc4)cc3)CC2)C1=O (stereo unspecified) the results were RGS12 GoLoco inh -10%, HTT ATP protect -6%, VDR inhibitor 3%, HttQ103 aggreg 11µM*, FBPA coupling cs -5 and JMJD2E inh 1%.
N#Cc1ccc(Oc2cccc3cccnc23)c([N+](=O)[O-])c1 was read as VDR inhibitor -18% and FBPA coupling cs -37*.
For CCCCCCCC/C=C\CCCCCCCC(=O)N[C@H](CO)Cc1ccc(O)cc1 the results were VDR inhibitor -1% and FBPA coupling cs -8.
S=C(NNC(=S)Nc1ccccc1)Nc1ccccc1 was read as VDR inhibitor 71µM* and FBPA coupling cs 3.
Cc1cnc2c(c1SCC(=O)NCc1ccc(F)cc1)c(=O)n(C)c(=O)n2C was read as VDR inhibitor 5%.
For Cc1ccc(Cl)cc1NC(=O)C[n+]1ccc(Cc2ccc([N+](=O)[O-])cc2)cc1 the results were RGS12 GoLoco inh 5%, HTT ATP protect -32%, VDR inhibitor 7%, HttQ103 aggreg -14%, FBPA coupling cs -44* and JMJD2E inh -8%.
`Cc1oc2c(O)c(O)ccc2c(=O)c1-c1cnn(-c2ccccc2)c1` gave RGS12 GoLoco inh 2.2µM*, HTT ATP protect 25%, VDR inhibitor -8%, HttQ103 aggreg 15%, FBPA coupling cs -7 and JMJD2E inh 6%.
`COc1cc(OC)cc(-c2nc3ccccc3c(=O)n2OC(=O)c2ccccc2C)c1` gave RGS12 GoLoco inh 6%, HTT ATP protect 8%[10 µM], VDR inhibitor -10%, HttQ103 aggreg inconclusive, FBPA coupling cs -4 and JMJD2E inh -8%.
CN1C(=O)C2(NC(=O)c3ccccc3N2C)c2ccccc21 (stereo unspecified) was read as RGS12 GoLoco inh -11%, HTT ATP protect 9%[10 µM], VDR inhibitor 1%, HttQ103 aggreg -13%[9.22 µM], FBPA coupling cs 3 and JMJD2E inh -10%.
`C=C(C)COc1ccc2c(C)c(CC(=O)OC)c(=O)oc2c1C` gave RGS12 GoLoco inh 11%, HTT ATP protect -3%[10 µM], VDR inhibitor -4%, HttQ103 aggreg 11µM*, FBPA coupling cs 2 and JMJD2E inh inconclusive.
`CNc1ccc(Br)cc(C(=O)/C=C/c2cc(OC)ccc2OC)c1=O` gave RGS12 GoLoco inh 32%, HTT ATP protect 13%[10 µM], VDR inhibitor inconclusive, HttQ103 aggreg -2%[9.22 µM], FBPA coupling cs 0 and JMJD2E inh inconclusive.
For O=C(CSc1nnnn1-c1ccccc1)Nc1ccc(N2CCOCC2)c(Cl)c1 the results were RGS12 GoLoco inh 7.1µM*, HTT ATP protect -11%, VDR inhibitor 14%, HttQ103 aggreg 7%, FBPA coupling cs -1 and JMJD2E inh -3%.
For CCN(C(=O)c1cn(CC)c(=O)c2cc(OC)c(OC)cc12)c1ccccc1F the results were VDR inhibitor -16%.

Source: PubChem (National Center for Advancing Translational Sciences (NCATS))
